The campaign covered roughly 39,000 compounds. About 1,500 (3.8%) were called active. What follows is part of a selection rich in actives, with near analogues and random picks from the rest.
Each molecule was assayed on HSkMC (human skeletal muscle cells) (assay: cytotoxicity call (relative viability < 0.9)). Conditions: 10 µM.
For `C[C@@H]1CN([C@@H](C)CO)C(=O)c2cccc(NS(C)(=O)=O)c2O[C@@H]1CN(C)Cc1ccc2c(c1)OCO2`, the cytotoxicity call was “inactive”. With `C[C@@H]1CN([C@H](C)CO)C(=O)c2c(c3ccccc3n2C)-c2ccccc2CO[C@H]1CN(C)S(=O)(=O)c1ccc(C(F)(F)F)cc1` the cytotoxicity call was “active”. With `C[C@@H]1CN([C@@H](C)CO)C(=O)c2cccc(NC(=O)c3cnccn3)c2O[C@@H]1CN(C)CC1CCCCC1` the cytotoxicity call was “inactive”. With `COc1ccc(CN(C)C[C@@H]2OCCCC[C@H](C)Oc3ccc(NC(=O)NC4CCCCC4)cc3C(=O)N([C@@H](C)CO)C[C@H]2C)cc1` the cytotoxicity call was “inactive”. `C[C@H](CO)N1C[C@H](C)[C@H](CN(C)C(=O)Nc2ccc(C(F)(F)F)cc2)Oc2ccc(NC(=O)Nc3ccc(F)cc3)cc2C1=O` was tested, and the cytotoxicity call was “active”. `COc1cccc(NC(=O)C[C@@H]2CC[C@H]3[C@H](COc4ccc(NC(=O)C5CCOCC5)cc4C(=O)N3C)O2)c1` was tested, and the cytotoxicity call was “inactive”. With `COc1ccc(N(C(=O)CSc2ncccn2)[C@@H](C(=O)NCCc2ccccc2)c2cccs2)cc1Cl` the cytotoxicity call was “inactive”. For `CC(C)NC(=O)Nc1ccc2c(c1)C(=O)N([C@H](C)CO)C[C@H](C)[C@@H](CN(C)S(=O)(=O)c1ccccc1)O2`, the cytotoxicity call was “inactive”. `C[C@H]1CN([C@@H](C)CO)C(=O)c2cccc(NS(=O)(=O)c3ccc(F)cc3)c2O[C@@H]1CN(C)C(=O)Nc1cccc2ccccc12` was tested, and the cytotoxicity call was “inactive”. For `C[C@@H]1CN([C@@H](C)CO)C(=O)c2cc(NC(=O)Nc3ccccc3)ccc2O[C@@H](C)CCCCO[C@@H]1CN(C)C(=O)Cc1ccccc1`, the cytotoxicity call was “inactive”. `C[C@H](CO)N1C[C@H](C)[C@H](CN(C)CC2CCCCC2)Oc2c(NC(=O)Nc3ccc(C(F)(F)F)cc3)cccc2C1=O` was tested, and the cytotoxicity call was “inactive”. In the case of `C[C@@H]1CCCCO[C@@H](CN(C)C(=O)Nc2cccc3ccccc23)[C@@H](C)CN([C@@H](C)CO)C(=O)c2cc(NS(=O)(=O)c3ccc(Cl)cc3)ccc2O1`, the cytotoxicity call is reported as “inactive”. In the case of `C[C@H](CO)N1C[C@H](C)[C@H](CN(C)Cc2ccc(Oc3ccccc3)cc2)Oc2ccc(NS(=O)(=O)c3ccc(Cl)cc3)cc2CC1=O`, the cytotoxicity call is reported as “active”. `C[C@H](CO)N1C[C@H](C)[C@@H](CN(C)S(=O)(=O)c2cn(C)cn2)Oc2ccc(NC(=O)Cn3cnnn3)cc2C1=O` was tested, and the cytotoxicity call was “inactive”. With `CN1CCN(C(=O)C[C@H]2C=C[C@H](NC(=O)Nc3ccccc3F)[C@@H](CO)O2)CC1` the cytotoxicity call was “inactive”. For `CN1C(=O)c2cc(NC(=O)c3ccc(F)c(F)c3)ccc2OC[C@@H]2O[C@H](CC(=O)N3CCOCC3)CC[C@@H]21`, the cytotoxicity call was “inactive”. With `Cc1cccc(CN(C)C[C@@H]2Oc3ncc(-c4cccc(C(F)(F)F)c4)cc3C(=O)N([C@H](C)CO)C[C@@H]2C)c1` the cytotoxicity call was “inactive”. `C[C@@H]1CN([C@H](C)CO)C(=O)Cc2cc(NS(=O)(=O)c3ccccc3)ccc2O[C@@H]1CN(C)Cc1ccc2c(c1)OCO2` was tested, and the cytotoxicity call was “inactive”. `C[C@H](CO)N1C[C@H](C)[C@@H](CN(C)Cc2ccccc2)OCc2ccccc2-c2c(n(C)c3ccccc23)C1=O` was tested, and the cytotoxicity call was “inactive”. With `C[C@@H]1CN([C@H](C)CO)C(=O)Cc2cc(NC(=O)Nc3ccc(C(F)(F)F)cc3)ccc2O[C@@H]1CN(C)Cc1ccc(Oc2ccccc2)cc1` the cytotoxicity call was “active”. `OC[C@H]1CC[C@@H]2O[C@H](CCc3ccc(C#CCc4ccccc4)cc3)[C@H](n3cc(-c4ccccc4)nn3)C[C@@H]2O1` was tested, and the cytotoxicity call was “active”. In the case of `COc1ccc(S(=O)(=O)Nc2ccc3c(c2)C(=O)N([C@@H](C)CO)C[C@H](C)[C@@H](CN(C)Cc2ccc(Cl)c(Cl)c2)OCCCC[C@H](C)O3)cc1`, the cytotoxicity call is reported as “inactive”. `Cc1noc(C)c1S(=O)(=O)Nc1ccc2c(c1)CC(=O)N([C@H](C)CO)C[C@H](C)[C@@H](CN(C)S(=O)(=O)c1cccs1)O2` was tested, and the cytotoxicity call was “inactive”. With `Cc1noc(C)c1NC(=O)Nc1ccc2c(c1)C(=O)N([C@@H](C)CO)C[C@H](C)[C@H](CN(C)C(=O)Nc1ccc(F)cc1)OCCCC[C@H](C)O2` the cytotoxicity call was “inactive”. For `Cc1cc(C=Cc2ccc3cc(N(C)C)ccc3[n+]2C)c(C)n1-c1ccccc1.O=C([O-])c1cc2ccccc2c(Cc2c(O)c(C(=O)O)cc3ccccc23)c1O`, the cytotoxicity call was “active”. `C[C@@H]1CN([C@@H](C)CO)C(=O)c2cccc(NS(=O)(=O)c3ccc(F)cc3)c2O[C@H]1CN(C)S(=O)(=O)c1cccs1` was tested, and the cytotoxicity call was “inactive”. `COCC(=O)Nc1ccc2c(c1)C(=O)N(C)C[C@@H](OC)[C@@H](C)CN(C(=O)Cc1cccnc1)[C@H](C)CO2` was tested, and the cytotoxicity call was “inactive”. `O=C(CCCCCNC(=O)OCCCCO[C@H]1C[C@@H](c2ccc(C(F)(F)F)cc2)C=C(C(=O)N2CCN(Cc3ccccc3)CC2)O1)NO` was tested, and the cytotoxicity call was “inactive”. For `CC(C)NC(=O)N(C)C[C@H]1Oc2ccc(NS(=O)(=O)c3ccc(F)cc3)cc2CC(=O)N([C@@H](C)CO)C[C@H]1C`, the cytotoxicity call was “inactive”. For `C[C@@H]1CN([C@@H](C)CO)C(=O)c2cc(NC(=O)C3CC3)ccc2O[C@H]1CN(C)C(=O)Nc1ccc2c(c1)OCO2`, the cytotoxicity call was “inactive”. `COc1ccc(CN(C)C[C@@H]2Oc3ccc(NC(=O)Nc4cccc5ccccc45)cc3CC(=O)N([C@@H](C)CO)C[C@@H]2C)cc1` was tested, and the cytotoxicity call was “active”. In the case of `C[C@@H]1CN([C@@H](C)CO)C(=O)Cc2cc(NC(=O)CCN3CCOCC3)ccc2O[C@H]1CN(C)S(=O)(=O)c1cccs1`, the cytotoxicity call is reported as “inactive”. `COc1ccc(CN(C)C[C@@H]2Oc3ccc(NC(=O)Nc4ccc(C(F)(F)F)cc4)cc3C(=O)N([C@@H](C)CO)C[C@H]2C)cc1` was tested, and the cytotoxicity call was “active”. `C[C@@H]1CCCCO[C@H](CN(C)C(=O)C2CCCCC2)[C@H](C)CN([C@H](C)CO)C(=O)c2cc(NS(=O)(=O)c3ccc(Cl)cc3)ccc2O1` was tested, and the cytotoxicity call was “inactive”. With `C[C@@H]1CN([C@@H](C)CO)C(=O)Cc2cc(NC(=O)Nc3ccccc3)ccc2O[C@@H]1CN(C)Cc1ccc(Cl)c(Cl)c1` the cytotoxicity call was “active”. In the case of `C[C@@H]1CCCCO[C@H](CN(C)C(=O)Nc2cccc3ccccc23)[C@H](C)CN([C@@H](C)CO)C(=O)c2cc(NS(=O)(=O)c3ccc(F)cc3)ccc2O1`, the cytotoxicity call is reported as “inactive”. With `CN(C)CCCCNC(=O)[C@H]1C[C@H]2C(=O)N[C@@H](Cc3ccccc3)C(=O)N2[C@H]1c1cccc(OCCO)c1` the cytotoxicity call was “inactive”. `Cc1noc(C)c1S(=O)(=O)N(C)C[C@H]1Oc2ccc(N(C)C)cc2CC(=O)N([C@@H](C)CO)C[C@H]1C` was tested, and the cytotoxicity call was “inactive”. `CCCc1cc(=O)n2ncnc2[nH]1` was tested, and the cytotoxicity call was “inactive”. `C[C@@H]1CN([C@@H](C)CO)C(=O)c2cc(NC(=O)Nc3ccc(C(F)(F)F)cc3)ccc2O[C@@H]1CN(C)C(=O)Nc1ccc(F)cc1` was tested, and the cytotoxicity call was “active”. In the case of `COCC(=O)N1C[C@@H](C)[C@H](OC)CN(C)C(=O)c2ccc(NC(=O)c3ccc(OC)cc3)cc2OC[C@H]1C`, the cytotoxicity call is reported as “inactive”. For `O=C(CCCCCCC(=O)Nc1ccc([C@H]2O[C@@H](COc3ccccc3)C[C@H](c3ccccc3)O2)cc1)NO`, the cytotoxicity call was “inactive”. `Cc1noc(C)c1NC(=O)Nc1cccc2c1O[C@H](CN(C)Cc1ccc(C(F)(F)F)cc1)[C@H](C)CN([C@H](C)CO)C2=O` was tested, and the cytotoxicity call was “inactive”. In the case of `CC(C)C[C@H](NP(=O)(O)O[C@H]1O[C@@H](C)[C@@H](O)[C@@H](O)[C@@H]1O)C(=O)N[C@H](Cc1c[nH]c2ccccc12)C(=O)O`, the cytotoxicity call is reported as “inactive”. With `COc1ccc(S(=O)(=O)Nc2ccc3c(c2)CC(=O)N([C@H](C)CO)C[C@@H](C)[C@@H](CN(C)Cc2ccc(-c4ccccc4)cc2)O3)cc1` the cytotoxicity call was “active”. `C[C@H](CO)N1C[C@H](C)[C@H](CN(C)Cc2ccc(C(F)(F)F)cc2)Oc2ccc(NC(=O)Cc3ccccc3)cc2C1=O` was tested, and the cytotoxicity call was “inactive”. For `COc1ccc(S(=O)(=O)N(C)C[C@H]2OCCCC[C@@H](C)Oc3ccc(NC(=O)Nc4ccc5c(c4)OCO5)cc3C(=O)N([C@@H](C)CO)C[C@@H]2C)cc1`, the cytotoxicity call was “inactive”. `C=CCNC(=O)[C@H]1[C@@H]2C(=O)O[C@@H](c3ccccc3)[C@@H](c3ccccc3)N2[C@@H](c2ccc(O)cc2)[C@]12C(=O)Nc1ccc(C#Cc3ccc(OC)cc3)cc12` was tested, and the cytotoxicity call was “inactive”. For `COc1ccccc1C#Cc1ccc2c(c1)O[C@@H](CN(C)Cc1cccnc1)[C@@H](C)CN([C@@H](C)CO)S2(=O)=O`, the cytotoxicity call was “inactive”. `C=CC[C@@H](CC(=O)N(CCO)Cc1ccccc1)C(=O)N[C@H](COC(=O)[C@@H](CC=C)CC(=O)OC(C)(C)C)Cc1c[nH]c2ccccc12` was tested, and the cytotoxicity call was “inactive”. For `C[C@H](CO)N1C[C@H](C)[C@@H](CN(C)S(=O)(=O)c2ccc(F)cc2)Oc2ccc(NC(=O)C3CC3)cc2CC1=O`, the cytotoxicity call was “inactive”. In the case of `CC(CCC(=O)NCC(=O)O)C1CCC2C3C(O)CC4CC(O)CCC4(C)C3CC(O)C12C` (centres undefined), the cytotoxicity call is reported as “inactive”. With `C[C@H]1CN([C@@H](C)CO)C(=O)c2cccc(NC(=O)Nc3ccccc3)c2O[C@H]1CN(C)Cc1ccc(-c2ccccc2)cc1` the cytotoxicity call was “inactive”. For `COc1ccccc1-c1ccc2c(c1)O[C@@H](CN(C)CC1CCOCC1)[C@@H](C)CN([C@@H](C)CO)S2(=O)=O`, the cytotoxicity call was “inactive”. For `C[C@@H]1CN([C@H](C)CO)C(=O)c2cc(-c3ccc(C(=O)N(C)C)cc3)cnc2O[C@H]1CN(C)C(=O)c1ccncc1`, the cytotoxicity call was “inactive”. With `COc1ccc(S(=O)(=O)Nc2ccc3c(c2)CC(=O)N([C@@H](C)CO)C[C@@H](C)[C@H](CN(C)S(C)(=O)=O)O3)cc1` the cytotoxicity call was “inactive”. `OCc1cn(-c2ccccc2)nn1` was tested, and the cytotoxicity call was “inactive”. `C[C@@H]1CN([C@@H](C)CO)C(=O)c2cc(NC(=O)CCC(F)(F)F)ccc2O[C@@H](C)CCCCO[C@@H]1CN(C)C(=O)Nc1ccc(C(F)(F)F)cc1` was tested, and the cytotoxicity call was “inactive”. In the case of `COc1ccc(NC(=O)Nc2cccc3c2O[C@H](CN(C)Cc2ccc(C(F)(F)F)cc2)[C@@H](C)CN([C@@H](C)CO)C3=O)cc1`, the cytotoxicity call is reported as “inactive”. In the case of `CCCC(=O)Nc1ccc2c(c1)OC[C@@H](C)N(C(=O)Cc1ccccn1)C[C@@H](C)[C@H](OC)CN(C)C2=O`, the cytotoxicity call is reported as “inactive”. `COc1ccc(S(=O)(=O)N(C)C[C@@H]2Oc3ccc(NC(=O)c4ccncc4)cc3C(=O)N([C@@H](C)CO)C[C@H]2C)cc1` was tested, and the cytotoxicity call was “inactive”. `C/C=C/c1ccc2c(c1)O[C@H](CN(C)Cc1ccc(C(=O)O)cc1)[C@H](C)CN([C@@H](C)CO)S2(=O)=O` was tested, and the cytotoxicity call was “inactive”. With `C[C@@H]1CN([C@@H](C)CO)C(=O)c2cccc(NC(=O)Nc3ccc(F)cc3)c2O[C@H]1CN(C)CC1CCCCC1` the cytotoxicity call was “inactive”. For `CN(C)c1cncc(C(=O)O)c1`, the cytotoxicity call was “inactive”.

Source: the antibiotic and cytotoxicity screens of Wong et al. (2023)
